A selection: hits, their analogues and other compounds. The true share with any hit is near 7.5%.
FLuc modulator: firefly luciferase modulation, counter-screen for miR-21 project; Potency, µM (doses to about 57.5 µM), hits mostly inhibitors; purified FLuc, Km substrates, luminescence inhibition; P08659; actives 6.9% (n = 360,000); also: nearly all actives have a fitted effect of over 55% in size
Target sequence (P08659 whole entry, looked up): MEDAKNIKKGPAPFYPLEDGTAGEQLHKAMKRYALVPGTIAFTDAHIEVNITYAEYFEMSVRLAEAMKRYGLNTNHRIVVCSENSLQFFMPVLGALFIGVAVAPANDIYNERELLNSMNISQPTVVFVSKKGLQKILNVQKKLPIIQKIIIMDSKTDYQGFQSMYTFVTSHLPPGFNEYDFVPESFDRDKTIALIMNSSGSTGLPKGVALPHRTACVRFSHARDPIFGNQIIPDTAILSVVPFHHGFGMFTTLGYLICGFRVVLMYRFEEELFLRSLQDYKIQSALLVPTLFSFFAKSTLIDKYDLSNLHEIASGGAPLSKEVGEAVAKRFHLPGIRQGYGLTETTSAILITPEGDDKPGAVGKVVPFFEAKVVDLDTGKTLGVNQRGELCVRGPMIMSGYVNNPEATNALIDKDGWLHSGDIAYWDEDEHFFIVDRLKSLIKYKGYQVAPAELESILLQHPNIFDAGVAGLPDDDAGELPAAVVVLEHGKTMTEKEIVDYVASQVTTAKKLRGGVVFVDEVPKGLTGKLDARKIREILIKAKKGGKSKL
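Purified P. pyralis luciferase, 10 nM final, with Km-level 10 uM D-luciferin and 10 uM ATP in 50 mM Tris acetate pH 7.5, 10 mM Mg acetate, 0.01% Tween-20, 0.05% BSA; 6-point qHTS titration about 60 µM downward; luminescence read.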
NPC1 prom act: NPC1 promoter activation | Huh7 NPC1 promoter luciferase reporter, 24 h | Potency, µM (top dose mostly 9.22 µM), actives largely listed as activators | actives 2.4% (n = 320,000); also: nearly all actives have a fitted effect of over 60% in size
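NPC1 promoter–luciferase Huh7 cells; 24 h compound; luminescence.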
SMN2 splice enh: increases expression of the SMN2 splice variant; actives 2.8% (n = 210,000); Potency, µM (series often up to 46.1 µM), actives largely listed as activators; HEK293 SMN2-luciferase splicing reporter, luminescence, 30-36 h; also: nearly all actives have a fitted effect of over 55% in size
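HEK293 cells carry an SMN2 […]–luciferase reporter in which exon 7 inclusion puts luciferase in frame. Cells were plated 10-12 h before compound addition, then incubated 30-36 h at 37C. ONE-Glo luminescence was read; sodium butyrate at 4.5 mM final served as control.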
KinaseGlo FLuc: blocks Kinase-Glo luciferase, a counter-screen artifact | Kinase-Glo luciferase, ATP luminescence, 8 min | Q27757 | actives 0.28% (n = 200,000) | Potency, µM (doses to about 38.3 µM), actives largely listed as inhibitors; also: nearly all actives have a fitted effect of over 60% in size
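Kinase-Glo luciferase light output from ATP and luciferin was measured with 10 uM ATP, within the enzyme's linear range. Buffer: 50 mM imidazole pH 7.2, 50 mM KCl, 7 mM MgCl2, 0.01% Tween 20, 0.05% BSA; luminescence read after 8 min at ambient temperature.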
Rab9 prom act: activates the Rab9 promoter. actives 2.8% (n = 320,000). Huh7 Rab9 promoter-luciferase reporter, luminescence, 24 h. Potency, µM (titrated, usually from 9.22 µM), usual class: activators; also: nearly all actives have a fitted effect of over 60% in size
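Cell-based reporter: Huh7 stable for Rab9 promoter-driven luciferase, plated in reduced-serum medium with 10% FBS at 1500 cells/well, compound-treated 24 h at 37 °C, luminescence read after 10 min reagent.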
ELG1 genotoxic: induces genotoxicity in HEK293T cells with luciferase-tagged ELG1 | Potency, µM (titrated, usually from 46 µM), hits mostly activators | actives 1.3% (n = 330,000) | AID 504466 | HEK293T ELG1-luciferase reporter, luminescence, 16 h; also: nearly all actives have a fitted effect of over 60% in size
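Quantitative HTS format in 1536-well plates. HEK293T ELG1-luciferase reporter cells receive test compound and are incubated 16 hr at 37 °C, 5% CO2; ONE-Glo added, 30 min room temperature, then luminescence read.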
Numbers stand for hits; [ ] = remark or other dose. Calls follow the shape of the dose curve; as a rule, active = well fitted curve in the direction sought with a large enough effect; inconclusive = small, poorly fitted or top-dose-only effect, or another doubt; inactive = no such curve, though single readings can be large; an effect the other way counts as inactive or inconclusive.

For COc1cc(CNc2ncn[nH]2)ccc1OCc1cccc(C)c1 the results were FLuc modulator 19µM, NPC1 prom act inconclusive, KinaseGlo FLuc inactive, Rab9 prom act inconclusive and ELG1 genotoxic inconclusive.
`CCc1nnc(NS(=O)(=O)c2ccc(NC(=O)c3ccc(Cl)cc3)cc2)s1` gave FLuc modulator 19µM, NPC1 prom act inactive, SMN2 splice enh inactive, KinaseGlo FLuc inactive, Rab9 prom act inactive and ELG1 genotoxic inactive.
Screening CC(NC(=O)c1ccccc1NS(=O)(=O)c1ccc(CCC(=O)O)cc1)c1ccccc1 (stereo not given) returned FLuc modulator inactive, NPC1 prom act inactive, Rab9 prom act inactive and ELG1 genotoxic inactive.
`CCC1=[N+](CC(=O)c2ccc(C)cc2)CCn2cccc21` gave FLuc modulator inactive, NPC1 prom act inactive, SMN2 splice enh inconclusive, KinaseGlo FLuc inactive, Rab9 prom act 3.98µM and ELG1 genotoxic inconclusive.
Screening COc1ccc2c(c1)-c1nc(/N=C/c3cccc(OC)c3O)sc1CC2 returned FLuc modulator inconclusive, NPC1 prom act inactive, SMN2 splice enh inactive[1.84 µM], KinaseGlo FLuc inactive, Rab9 prom act inactive and ELG1 genotoxic inactive.
CC(=O)Oc1ccc(-c2cccc(C(=O)O)c2)cc1 was read as FLuc modulator 3.8µM, NPC1 prom act inactive, SMN2 splice enh inactive, KinaseGlo FLuc inactive, Rab9 prom act inactive and ELG1 genotoxic inconclusive.
CC(C)(C)C(=O)Nc1nnc(CCc2ccccc2)s1 was read as FLuc modulator 12µM, NPC1 prom act 3.98µM, Rab9 prom act 5.62µM and ELG1 genotoxic inconclusive.
For CC1CCN(C(=O)CSc2nnc(-c3ccco3)o2)CC1 the results were FLuc modulator inactive, NPC1 prom act inactive, SMN2 splice enh inactive, KinaseGlo FLuc inactive, Rab9 prom act inactive and ELG1 genotoxic inactive.
`O=C(c1cccc([N+](=O)[O-])c1)N1CCN(CCc2ccncc2)CC1` gave FLuc modulator inactive.
For O=C(Cc1ccccc1[N+](=O)[O-])OCN1C(=O)c2ccccc2C1=O the results were FLuc modulator 9.5µM, NPC1 prom act inactive, Rab9 prom act inactive and ELG1 genotoxic inactive.
For O=C(CSc1nnc(-c2ccccn2)o1)Nc1ccc(F)cc1 the results were FLuc modulator inactive, NPC1 prom act 2µM, Rab9 prom act inconclusive and ELG1 genotoxic inconclusive.
CCC(=O)N/N=C/c1ccc(OS(=O)(=O)c2ccccc2)cc1 was read as FLuc modulator inactive, NPC1 prom act inactive, SMN2 splice enh inconclusive, KinaseGlo FLuc inactive, Rab9 prom act inactive and ELG1 genotoxic inactive.
`COC(=O)CCc1sc(Nc2ccccc2)nc1-c1ccc(OC)cc1` gave FLuc modulator 24µM, NPC1 prom act inactive, SMN2 splice enh inconclusive, KinaseGlo FLuc inactive, Rab9 prom act inactive and ELG1 genotoxic inconclusive.
Screening Nc1nc(N2CCN(c3ccccn3)CC2)nc2ccccc12 returned FLuc modulator 11µM, NPC1 prom act inconclusive, Rab9 prom act 3.5µM and ELG1 genotoxic inconclusive.
COc1cccc(/C=N/NC(=O)c2cnccn2)c1O was read as FLuc modulator 15µM, NPC1 prom act inactive, Rab9 prom act inactive and ELG1 genotoxic inactive.
Cc1ccc(C(=O)O)cc1NC(=S)NC(=O)c1ccc(-c2ccc(Cl)cc2)o1 was read as FLuc modulator inconclusive, NPC1 prom act inactive, Rab9 prom act inactive and ELG1 genotoxic inactive.
Screening OCc1cc(Br)ccc1OCc1nc2ccccc2s1 returned FLuc modulator 5.4µM, NPC1 prom act 3.2µM, Rab9 prom act 2.8µM and ELG1 genotoxic inconclusive.
Screening CCC1(CC)NC(=O)N(CC(=O)Nc2sc3c(c2C(N)=O)CCC3)C1=O returned FLuc modulator inactive, NPC1 prom act inactive, KinaseGlo FLuc inactive, Rab9 prom act inactive and ELG1 genotoxic inactive.
Screening C#Cc1cccc(NC(=O)c2ccc3c(c2)C(=O)N(Cc2cccnc2)C3=O)c1 returned FLuc modulator 13.5µM, NPC1 prom act inactive, Rab9 prom act inactive and ELG1 genotoxic inactive.
For O=c1/c(=C\c2cccnc2)sc2nc3ccccc3n12 the results were FLuc modulator inactive[2.3 µM], NPC1 prom act inactive, SMN2 splice enh inconclusive, KinaseGlo FLuc inactive, Rab9 prom act inactive and ELG1 genotoxic inconclusive.
Screening Cc1cc(C(=O)Nc2cccc(C(=O)O)c2)c(C)o1 returned FLuc modulator 11µM, NPC1 prom act 3.5µM, SMN2 splice enh inconclusive, KinaseGlo FLuc inactive, Rab9 prom act 4µM and ELG1 genotoxic inconclusive.
Screening COc1ccccc1OCc1ccc(C(=O)N(C)C)o1 returned FLuc modulator inconclusive, NPC1 prom act inactive, SMN2 splice enh inconclusive, KinaseGlo FLuc inactive, Rab9 prom act inactive and ELG1 genotoxic inactive.
`O=C(Cn1c(SCC(=O)N2CCc3ccccc3C2)nc2ccccc21)NC1CCCC1` gave FLuc modulator inactive, NPC1 prom act inactive, SMN2 splice enh 11.2µM, KinaseGlo FLuc inactive, Rab9 prom act inactive and ELG1 genotoxic inactive.
CCn1cc(C(=O)OCC(=O)c2ccccc2)c(=O)c2ccc(C)nc21 was read as FLuc modulator inactive, NPC1 prom act inactive, SMN2 splice enh inactive, KinaseGlo FLuc inactive, Rab9 prom act inactive and ELG1 genotoxic inactive.
For CCCCN(CCCC)C(=S)N/N=C/c1c(C)[nH]n(-c2ccccc2)c1=O the results were FLuc modulator inactive, NPC1 prom act inactive, SMN2 splice enh inactive, KinaseGlo FLuc inactive, Rab9 prom act inactive and ELG1 genotoxic inactive.
Screening COc1cc(CNc2ccc(CNc3ncn[nH]3)cc2)cc(Cl)c1OCc1ccccc1 returned FLuc modulator inactive, NPC1 prom act inactive, KinaseGlo FLuc inactive, Rab9 prom act inactive and ELG1 genotoxic inactive.
Screening O=C(/C=C/c1ccc(Cl)c(Cl)c1)NCCCn1ccnc1 returned FLuc modulator inconclusive, NPC1 prom act inactive, Rab9 prom act inactive and ELG1 genotoxic inactive.
Screening CCn1c(C)nc2cc(C(=O)NNC(=S)Nc3ccccc3OC)ccc21 returned FLuc modulator 19µM, NPC1 prom act inactive, Rab9 prom act inconclusive and ELG1 genotoxic inactive.
For COc1cc(/C(C)=N/N2CCN(c3ccccc3OC)CC2)ccc1O the results were FLuc modulator inactive, NPC1 prom act inactive, Rab9 prom act inactive and ELG1 genotoxic inactive.
For O=C(CSc1nnnn1-c1ccccc1)N1CCCc2ccccc21 the results were FLuc modulator inactive, NPC1 prom act inactive, SMN2 splice enh inactive, KinaseGlo FLuc inactive, Rab9 prom act inactive and ELG1 genotoxic inactive.
Screening CC1(C)CC(=O)C(N=Nc2ccc(Br)cc2)=C(O)C1 returned FLuc modulator 3.4µM, NPC1 prom act inactive, Rab9 prom act inactive and ELG1 genotoxic 10µM.
Screening Cc1cc(C(=O)Nc2ccc(C(=O)O)cc2)c(C)o1 returned FLuc modulator inconclusive, NPC1 prom act inactive, Rab9 prom act inactive and ELG1 genotoxic inactive.
